Legend:
Assay in all cases: PBM binding z-score (relative to random genomic background probes); higher = stronger binding; sequences stand for … in GC…GCGATTGACAGCGTAGAATGAAGG
[1] = system: RARb homodimer (NR concentration 270 nM)
How it was run: (§1)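 Antibodies against each partner of ligand-free nuclear receptor dimers (one per run) detected binding on custom Agilent 4×180K protein-binding microarrays after 1 h incubation. The double-stranded probes had 34-nt variable regions carrying direct-repeat seeds, single-nucleotide variants, half-site ablations and random human genomic background sequences. Binding z-scores, from regression-normalized fluorescence, use the random background probes as reference.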

[2] = system: RARg:RXRa (NR concentration 270 nM, RXRa partner concentration 90 nM)
How it was run: as §1

[3] = system: RARg homodimer (NR concentration 270 nM)
How it was run: as §1

[4] = system: RXRa DBDmut IVT, anti-RXR (DBD mutation: RXRa K156A/R161A, NR concentration 90 nM)
How it was run: as §1

[5] = system: RXRa homodimer (NR concentration 180 nM)
How it was run: as §1

[6] = system: THRa:RXRa (NR concentration 90 nM, RXRa partner concentration 90 nM)
How it was run: as §1

[7] = system: THRa homodimer (NR concentration 90 nM)
How it was run: as §1

[8] = system: VDR homodimer (NR concentration 270 nM)
How it was run: as §1

| Sequence | PBM binding z-score [1] | PBM binding z-score [2] | PBM binding z-score [3] | PBM binding z-score [4] | PBM binding z-score [5] | PBM binding z-score [6] | PBM binding z-score [7] | PBM binding z-score [8] |
| --- | --- | --- | --- | --- | --- | --- | --- | --- |
| CGTGCAAGGTCAAGGTCAGTGAAAGAGACTCGAA | 5 | 6.85 | 7.64 | 3.8 | 6.7 | 4.26 | 3.18 | 3.35 |
| CCCAGTTGGTCAAGGTCACACACGCTATAGGTAC | 4.34 | 4.75 | 4.74 | 2.13 | 4.74 | 4.16 | 4.46 | 4.2 |
| CGTCCAAGGTCAGCAGGTCAGCGAAAGCGACGTG | 5.14 | 6.69 | 7.16 | 2.52 | 5.67 | 4.07 | 2.74 | 1.83 |
| GGAACGAGGGCATTCGAGTCGATAGCATGGCGAT | 0.222 | 1.01 | 1.35 | 3.2 | 0.622 | 2.5 | -0.885 | 1.87 |
| CTCGAAAGGTCGGTTGAGGCGAGTATACGGATAA | 1.33 | 2.36 | 2.23 | 0.644 | 1.72 | 4.02 | -0.501 | -0.121 |
| CGTGAAAGTTCAACTAAGGTAACGTAAAGCACGC | 4.13 | 5.55 | 6.12 | 4.76 | 4.3 | 5.32 | 1.64 | 3.71 |
| ATCTCTAGGTAAAGATAGTTTAGTGAATGCAAAT | 0.204 | 0.354 | 0.533 | -0.0109 | 0.0812 | 0.487 | 0.117 | 0.358 |
| ACTAGCAGGCCAAGTTTGGGTCACTCGAACAAAG | 2.15 | 2.31 | 1.59 | -0.0795 | 0.694 | 2.42 | 0.889 | 0.0508 |
| CGTACTGGGCCATCAGGTCATTGATATCAACGTT | 2.7 | 2.08 | 2.17 | 0.587 | 1.44 | 3.17 | 3.18 | 1.98 |
| CGTCCAGGGTCAGCAGGTCAGTGAAAGCGACGTG | 4.51 | 6.01 | 5.75 | 1.59 | 5.4 | 3.61 | 1.32 | 1.25 |
| CTCGAAAGGTCGCTTGAGGTGAGTATACGGATAA | 2.86 | 3.95 | 3.9 | 1.89 | 3.66 | 5.16 | 1.09 | 0.912 |
| ATCTCTAGGTTAAGTTCAGTGAAAGATCGATAGA | 2.18 | 2.18 | 2.54 | 2.12 | 1.41 | 1.99 | 1.4 | 3.19 |
| ATCTCTAGGTAACCAAGTTCAGTGATTGCCGAAC | 1.45 | 0.546 | 0.823 | 1.02 | 0.505 | 1.44 | 0.949 | 2.76 |
| CCTTGCGGGTCACTCCAGGTTATAGCATCGGAGT | 2.74 | 3.99 | 3.63 | 1.43 | 3.78 | 4.98 | 0.573 | 1.2 |
| CCGACTGGGCCAAAGGTTACCATACTCAGTACGA | 2.31 | 2.84 | 1.45 | 0.18 | 3.2 | 1.56 | 0.0942 | -0.0479 |
| TTACCAAGGTGAAGCTCGTTGATCCCTCTGTAGA | 0.199 | 0.159 | -0.0803 | -0.864 | 0.473 | 1.57 | 0.166 | -0.835 |
| GGAACGAGGGCATTCGAGTTGATAGCCTGGCGAT | 0.74 | 0.929 | 1.41 | 3.31 | 0.739 | 3.25 | -0.752 | 3.28 |
| AATACAGGTTCATCGTAGGCCAGAGTACGCACAG | 1.46 | 2.54 | 1.39 | 4.66 | 3.17 | 3.66 | 0.0172 | 5.45 |
| GCAGACAGGTGAAACGCAGGTAGCTCAGGGTGGC | -0.0117 | 0.108 | -0.0233 | -0.578 | 0.367 | 0.401 | -0.86 | -0.785 |
| GCGTCTGGGGCATCAGCAGGTTACCATAACTTAA | 0.953 | 0.859 | 0.544 | 0.254 | 0.243 | 1.06 | -0.103 | -0.379 |
| CGAACGAGTGCATGAGTTGATAGCAAATGCCGAT | -0.322 | 0.343 | 0.307 | 3.2 | 0.414 | -0.0112 | -0.726 | 2.6 |
| CCTACTGGGCCAAAAAGGTCCTTGATGCCGATAA | 0.795 | -0.28 | -0.148 | -0.722 | -0.259 | -0.265 | -0.242 | -0.393 |
| CCTACTGGTCCAAAAAGGTCATTGATGCCGATAA | 4.58 | 4.42 | 4.17 | 1.56 | 4.74 | 3.35 | 1.18 | 3.81 |
| TCTTGTAGATCTGCAGGTTAAGAAAGCTGGCCAA | 0.11 | -0.162 | -0.524 | 0.681 | 0.267 | 0.319 | -0.531 | -0.245 |
| CCGACTGGGGCAAGGGTTACCATACTCAGTACGA | 1.16 | 1.49 | 1.3 | -0.851 | 1.71 | 0.704 | -0.463 | 0.0843 |
| CGTACTAGGTCATTGACAGGACAGTGAATAGTAA | 2.49 | 4.45 | 4.13 | 2.38 | 2.6 | 2.9 | 0.971 | 1.45 |
| CGTCCAAGGTCAGAGAGGCCAGTGAATGCCGAGT | 4.08 | 4.46 | 5.6 | 2.66 | 3.4 | 3.28 | 1.86 | 2.3 |
| ATCTCTGGGTAAAGATAGTTCAGTGAATGCAAAT | 1.1 | 0.61 | 0.989 | -0.0472 | 0.123 | 0.544 | -0.18 | 0.45 |
